HCV inh = inhibitors of hepatitis C virus infection. Huh7.5.1 HCVcc-Cre infection, luciferase reporter, 44 h. Potency, µM (highest dose often 41.8 µM), usual class: inhibitors. 340,000 tested, 3.4% active. AID 651820; active means well fitted inhibition curve with a large enough effect; inconclusive means small, poorly fitted or top-dose-only effect, or another doubt; inactive means no such curve, though single readings can be large or run the other way
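Infectious HCV cell culture screen: compound-treated cells (1,000/well, pre-plated 4 h) are infected with HCVcc-Cre at roughly 0.5 moi and grown 44 h. Infection is quantified by luciferase signal after 15 min substrate incubation at room temperature.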
LASV entry inh = Lassa virus entry inhibition; Lassa virus pseudotype entry inhibition, cell reporter; Potency, µM (titrated, usually from 37.9 µM), most hits filed as inhibitors; 300,000 tested, 1.2% active; calls by dose curve; tested in HEK293 cells; further: nearly all actives have a fitted effect of over 50% in size
MARV entry inh = inhibitors of Marburg virus binding or cell entry. Marburg virus pseudotyped entry inhibition, cell reporter. Potency, µM (highest dose often 37.8 µM), actives largely listed as inhibitors. 300,000 tested, 1.8% active; calls by dose curve; tested in HEK293 cells
Vaccinia mCherry = vaccinia inhibition (mCherry reporter). Vaccinia virus mCherry reporter infection, fluorescence. Potency, µM (doses to about 36.5 µM), usual class: inhibitors. 310,000 tested, 0.63% active; calls by dose curve; tested in A549 cells; further: nearly all actives have a fitted effect of over 35% in size
FMDV antiviral = blocks foot and mouth disease virus; FMDV antiviral cell-based qHTS; Potency, µM (titrated, usually from 57.9 µM), most hits filed as inhibitors; 410,000 tested, 1.2% active; AID 1159524; calls by dose curve; tested in HEK293T cells; further: read-out not given here; nearly all actives have a fitted effect of over 45% in size
VACV Venus inh = vaccinia inhibition (Venus reporter); Vaccinia virus Venus reporter expression, fluorescence; Potency, µM (highest dose often 36.5 µM), most hits filed as inhibitors; 330,000 tested, 0.46% active; calls by dose curve; tested in A549 cells; further: nearly all actives have a fitted effect of over 30% in size
Of the large screens only hits and unclear results are named; the others gave an inactive call. Rows were chosen to be rich in hits. Some 5.3% of all compounds tested hit in one or more screens of this group.

COc1ccc(CCn2c(C)cc3c(c2=O)[C@H](c2ccc4c(c2)OCO4)C(C#N)=C(N)O3)cc1OC	none (no result: HCV inh, LASV entry inh, Vaccinia mCherry, FMDV antiviral, VACV Venus inh)
C=CCN(c1ccccc1)S(=O)(=O)c1cccc(C(=O)NCC(c2ccc(OC)cc2)N2CCCCC2)c1 (centres undefined)	HCV inh 6.3µM, LASV entry inh inconclusive, MARV entry inh inconclusive, Vaccinia mCherry inconclusive, VACV Venus inh inconclusive
CC(C)(C)c1ccc(-n2nc(C(N)=O)c(O)cc2=O)cc1	MARV entry inh inconclusive
O=C(CCCN1C(=O)/C(=C/c2ccccc2Cl)SC1=S)NNC(=O)c1ccc(Cl)cc1	FMDV antiviral 7.9µM (no result: LASV entry inh, MARV entry inh)
O=C(CCN1C(=O)/C(=C/c2ccccc2Cl)SC1=S)NNC(=O)c1cccnc1	MARV entry inh inconclusive
COc1ccccc1N1CCN(C2=Nc3cccc4cccc2c34)CC1	HCV inh 13µM, LASV entry inh inconclusive, MARV entry inh 6.3µM
COc1ccc(N(C)S(=O)(=O)c2cccc(C(=O)Nc3nc4ccccc4[nH]3)c2)cc1	HCV inh inconclusive, LASV entry inh inconclusive, MARV entry inh inconclusive, FMDV antiviral inconclusive, VACV Venus inh inconclusive
Cc1cc(C(C)(C)C)cc(C)c1Cn1c2[n+](c3ccc(C(F)(F)F)cc31)CCCCC2	HCV inh 7.1µM, LASV entry inh 13µM, MARV entry inh inconclusive, FMDV antiviral 28µM
O=C(Nc1ccccc1C(=O)Nc1ccc(Br)cn1)c1ccccc1Cl	HCV inh 13µM (no result: LASV entry inh, MARV entry inh, Vaccinia mCherry, VACV Venus inh)
Cc1cc(C(=O)CN2C(=O)C(=O)N(Cc3ccccc3)C2=O)c(C)n1Cc1ccccc1	none
C=CCN(c1ccccc1)S(=O)(=O)c1cccc(C(=O)O)c1	LASV entry inh inconclusive
CCN1CCN(Cc2cc(Br)ccc2O)CC1	HCV inh 35µM (no result: Vaccinia mCherry, VACV Venus inh)
CCC(COC)NCc1cn(-c2ccc(OC)cc2)nc1-c1cccc(F)c1 (centres undefined)	LASV entry inh inconclusive, MARV entry inh 10µM, FMDV antiviral inconclusive
CCOC(=O)C1(Cc2ccccc2)CCN(Cc2cccc3c2OCO3)CC1	MARV entry inh inconclusive
Cc1ccnc(NC(=O)c2ccccc2NC(=O)c2ccc(Cl)cc2Cl)c1	HCV inh 10µM (no result: LASV entry inh, MARV entry inh, Vaccinia mCherry, VACV Venus inh)
CCCOC(=O)c1ccc(NC(=O)Cc2csc(C)n2)cc1	none (no result: HCV inh)
COc1ccc(CCNC(=O)c2ccc(Cn3c(=O)c4ccccc4n(Cc4cccc(F)c4)c3=O)cc2)cc1OC	LASV entry inh inconclusive, MARV entry inh inconclusive, FMDV antiviral inconclusive (no result: HCV inh)
COc1cccc(/C=C/c2nccc3ccccc23)c1OC	none (no result: HCV inh, LASV entry inh, MARV entry inh, FMDV antiviral)
O=C(Nc1nc2ccccc2[nH]1)c1ccccc1	HCV inh inconclusive, LASV entry inh inconclusive, MARV entry inh inconclusive (no result: Vaccinia mCherry)
Cc1cc(C(=O)CN2C(=O)C(=O)N(Cc3ccccc3)C2=O)c(C)n1CC1COc2ccccc2O1 (centres undefined)	HCV inh 11µM, MARV entry inh inconclusive, Vaccinia mCherry inconclusive
Cc1ccc(/C=C2\SC(=S)N(CCCC(=O)NC3CCCC3)C2=O)cc1	LASV entry inh 1.1µM, MARV entry inh inconclusive, FMDV antiviral 16µM
CCc1ccc(CN2CCN(Cc3cc(Br)ccc3O)CC2)cc1	MARV entry inh inconclusive
CN(c1cccc(Cl)c1)S(=O)(=O)c1cccc(C(=O)Nc2nc3ccccc3[nH]2)c1	HCV inh inconclusive, LASV entry inh inconclusive, MARV entry inh 22µM, Vaccinia mCherry inconclusive, FMDV antiviral 13µM, VACV Venus inh 11µM
CC(C)N1CCN(c2ccc(C(=O)c3c(-c4ccc(O)cc4)sc4cc(O)ccc34)cc2)CC1	none (no result: HCV inh, LASV entry inh, MARV entry inh, Vaccinia mCherry, VACV Venus inh)
O=C(CCCN1C(=O)/C(=C/c2ccccc2Cl)SC1=S)Nc1ccccn1	HCV inh inconclusive, LASV entry inh inconclusive, MARV entry inh inconclusive, FMDV antiviral inconclusive
CN1C(=O)C(=Cc2sc(=O)n(-c3ccccc3)c2N(C)C)C(=O)N(C)C1=O	HCV inh inconclusive, MARV entry inh inconclusive, FMDV antiviral 16µM
CC1CN(CCNC(=O)C2CCCc3c2[nH]c2ccccc32)Cc2ccccc2O1 (centres undefined)	FMDV antiviral inconclusive (no result: HCV inh, LASV entry inh, MARV entry inh)
Cc1ccc(C(=O)Nc2ccccc2C(=O)Nc2ccccn2)cc1Cl	HCV inh inconclusive, MARV entry inh 13µM
Cc1cc(OCC(=O)Nc2c(C)n(C)n(-c3ccccc3)c2=O)c2c3c(c(=O)oc2c1)CCC3	none (no result: HCV inh, LASV entry inh, Vaccinia mCherry, FMDV antiviral, VACV Venus inh)
C[C@@H]1CN(Cc2ccc3c(c2)CN(Cc2cccn2-c2cccnc2)CCO3)C[C@H](C)O1	none (no result: HCV inh, LASV entry inh, MARV entry inh)
